According to PubChem BioAssay AID1460 (National Center for Advancing Translational Sciences (NCATS), 2008):
The whole screen tested about 270,000 compounds, of which about 5,800 (2.1%) were called active. Another 16% or so got no clear call; they are omitted. The sample as a whole holds a higher share of actives than the screen did. Some compounds were tested as several samples or in several runs, with calls that do not always agree. A number with no mark means an inactive call. Calls follow the shape of the dose curve; as a rule, active = well fitted inhibition curve with a large enough effect; inconclusive = small, poorly fitted or top-dose-only effect; inactive = flat fitted curve, though single readings scatter.

Each compound was assayed against Microtubule-associated protein tau (Homo sapiens) (UniProt P10636) (assay: qHTS for Inhibitors of Tau Fibril Formation, Thioflavin T Binding). Conditions: recombinant tau K18 P301L (four-repeat tau fragment), heparin-induced fibrillization, ThT fluorescence; series mostly up to 57.4 µM; activity, negative = inhibition: at the top concentration.
How it was run: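 Heparin-induced (20 uM) aggregation of recombinant human K18 P301L tau, 15 uM unlabeled with 0.24 uM labeled, pH 7 acetate buffer, 6 hr at 37 C with compound. Fibrils quantified by 30 uM ThT fluorescence after 1 hr ambient incubation.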
% is scaled to controls: 0 for no effect and ±100 for the full control effect; potency is read from the fitted curve at half-maximal effect.
Also: nearly all actives have a fitted effect of over 55% in size.

Sequence of Microtubule-associated protein tau (Homo sapiens) (P10636 561-689 P618L limits assumed): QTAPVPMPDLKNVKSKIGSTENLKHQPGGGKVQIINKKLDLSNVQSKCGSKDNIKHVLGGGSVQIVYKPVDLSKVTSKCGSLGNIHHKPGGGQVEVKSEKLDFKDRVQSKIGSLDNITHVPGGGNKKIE

Row | SMILES | activity, negative = inhibition | Potency
1 | Cc1ccc(/C=C/C(=O)Nc2cc(S(=O)(=O)N3CCCCCC3)ccc2OCC(F)(F)F)o1 | 9.07% | 
2 | Cc1[nH]n(-c2ccc(Cl)cc2)c(=O)c1/C=N/n1c(C)nc2ccccc2c1=O | -19.5% | 
3 | C#CCN1C(=O)C(O)(CC(=O)c2cc(OC)ccc2OC)c2ccccc21 (stereo not drawn) | 0.707% | 
4 | Cc1nc(N2CCOCC2)nc2c1CCCC2 | -16.3% | 
5 | Cc1cccc(N=C2NN=C(c3c[nH]c4ccccc34)CS2)c1 |  | 2.82 µM (active)
6 | CCC1=C/C(=C\c2ccc3c(c2)OCO3)C(=O)S1 |  | 15.8 µM (active)
7 | Oc1c(C(c2ccccc2Cl)N2CCOCC2)sc2nc(-c3ccco3)nn12 (stereo not drawn) | -12.2% | 
8 | O=C(NCc1ccccc1)c1ccc2c(c1)nc1n2CCCCC1 | -5.97% | 
9 | O=C1C(c2ccccn2)=[N+]([O-])c2ccccc21 |  | 3.98 µM (active)
10 | Cc1oc2c(c1C(=O)N1CCOCC1)C(=O)c1ccccc1C2=O | -6.24% | 
11 | Nc1c(-c2cccc(Cl)c2)cnn1-c1cccc([N+](=O)[O-])c1 |  | 12.6 µM (active)
12 | O=C(CN1C(=O)CCn2nc(-c3ccccc3)cc21)NCc1ccccc1 | -0.0678% | 
13 | COc1cc(Br)cc(/C=N/c2ncn[nH]2)c1O |  | 14.1 µM (active)
14 | COc1ccc(CCNC(=O)Cn2c(=O)cc(C(F)(F)F)c3c(C)nn(C)c32)c(OC)c1 | -7.4% | 
15 | N/C(=N\OC(=O)Cc1ccccc1[N+](=O)[O-])c1ccc(Br)cc1 | -2.47% | 
16 | COc1ccc(NS(=O)(=O)c2cc(NC(=O)/C=C/c3cc(OC)c(OC)c(OC)c3)ccc2N2CCCCC2)cc1 | -3.88% | 
17 | Cc1ccc(N2C(=O)C3C(c4ccccc4)(C2=O)C3(c2ccccc2)c2ccccc2)cc1 (stereo not drawn) | 4.8% | 
18 | Cc1nc2c(-c3ccccc3)c(C)nn2c(C)c1CCC(=O)NCCc1ccccc1 | -8.23% | 
19 | CCOC(=O)c1cc(-c2ccccc2)n(CCC(=O)Nc2ccccc2CC)c1C | -1.04% | 
20 | Cc1ccc(-n2c(C)cc(/C=N/Nc3ccc([N+](=O)[O-])cn3)c2C)c(C)c1 |  | 3.98 µM (active)
21 | CCOC(=O)/C(=N\Nc1ccccc1[N+](=O)[O-])c1csc(Nc2ccccc2)n1 |  | 5.01 µM (active)
22 | OCCC1CN(Cc2ccccc2-c2ccco2)CCN1Cc1ccsc1 (stereo not drawn) | -0.703% | 
23 | CN1/C(=C\C=C2\N=C(c3ccc(F)cc3)OC2=O)C(C)(C)c2ccccc21 |  | 28.2 µM (active)

Row | SMILES | activity, negative = inhibition | Potency
24 | CCOc1ccc(CNC(=O)c2ccc3nc(CC)c(CC)nc3c2)cc1OC | 0.219% | 
25 | CC1CCCN(c2cc3c(cc2F)c(=O)c(S(=O)(=O)c2cccc(Cl)c2)cn3Cc2ccccc2)C1 (stereo not drawn) | -0.998% | 
26 | CC(=O)c1cc(C#N)c(SCC(=O)C(C)(C)C)nc1C | -10.4% | 
27 | Cc1csc2nc(COC(=O)c3ccc(NC(=O)COc4ccccc4F)cc3)cc(=O)n12 | -5.4% | 
28 | NS(=O)(=O)c1ccc2nc(NC(=O)COc3ccccc3)sc2c1 | 1.18% | 
29 | Cc1ccc(Cl)cc1NC(=O)NC1COc2ccccc2C1 (stereo not drawn) | 3.8% | 
30 | CSc1ncc(C(=O)NCc2ccccc2Cl)c(C(F)(F)F)n1 | -7.7% | 
31 | COc1cccc(N2CCN(S(=O)(=O)c3ccc4c(c3)CCCN4C(C)=O)CC2)c1 | -2.31% | 
32 | N#Cc1c(NC(=O)CCCl)sc2c1CCCCC2 | 0.0781% | 
33 | Cc1cc(C(=O)N/N=C/c2ccc(O)c([N+](=O)[O-])c2)c(C)n1-c1ccc(F)cc1 |  | 14.1 µM (active)
34 | COc1cc(NC(=O)C2CCN(c3cnccn3)CC2)cc(OC)c1 | 0.931% | 
35 | CCOC(=O)CC1C(=O)NCCN1c1nc2c(C)cccn2c(=O)c1/C=C1\SC(=S)N(C(C)CC)C1=O (stereo not drawn) |  | 7.94 µM (active)
36 | Cc1oc2c(c1C(=O)Nc1ccc(F)c(F)c1)C1=NCCN1C=N2 | -10.3% | 
37 | O=C(Cn1ncn2nc(-c3cccs3)cc2c1=O)NCc1cccc(Br)c1 | -5.56% | 
38 | COc1cc(NC(=O)c2cc(C3CC3)nc3c2c(C)nn3-c2ccccc2)cc(OC)c1 | -5.05% | 
39 | COc1ccc(/C=C/NC(=O)Cc2ccc(OC)c(OC)c2)cc1 | -4.15% [at 11.5 µM] | 
40 | COC(=O)CCCC1=CC2=CC(=O)C(C)(OC(=O)c3cccs3)C(=O)C2=CN1c1cccc(C#N)c1 (stereo not drawn) | -5.58% [at 11.5 µM] | 31.6 µM (active)
41 | Cc1ccccc1CNC(=O)CCCn1nc(C)c2sc3ccccc3c2c1=O | 11.6% | 
42 | O=C(NC(=S)Nc1ccc(S(=O)(=O)N2CCOCC2)cc1)c1ccccc1[N+](=O)[O-] | -0.152% | 
43 | Cc1ccnc(SCC(N)=O)n1 | -5.04% | 
44 | Nc1ccc(Nc2ccccc2)cc1 |  | 15.8 µM (active)
45 | COC(=O)CCCC1=CC2=CC(=O)C(C)(OC(=O)c3cccs3)C(=O)C2=CN1CC(C)C (stereo not drawn) | -12.7% [at 11.5 µM] | 
46 | CSc1ccc(C2C(C(=O)Nc3ccccc3)=C(C)Nc3nc4ccccc4n32)cc1 (stereo not drawn) | 17.8% | 

Row | SMILES | activity, negative = inhibition | Potency
47 | Cc1cc(C)cc(NS(=O)(=O)c2cc3c(cc2C)NC(=O)CO3)c1 | -8.97% | 
48 | O=C(c1ccc(Cl)cc1)c1ccc(OCC(O)CN2CCCCC2)cc1 (stereo not drawn) | -6.29% | 
49 | Cc1ccc(S(=O)(=O)c2ccc(Oc3ccccc3)cc2)cc1 | -5.65% | 
50 | O=[N+]([O-])c1cc(Cl)cc(/C=N/NC(=S)Nc2cc(S(=O)(=O)N3CCOCC3)ccc2Cl)c1O |  | 3.16 µM (active)
51 | OCC(CO)(CO)NCc1ccc(-c2ccccc2)cc1 | -2.17% | 
52 | Cc1cc(NC(=O)CN2CCCC(C)C2)n(-c2nc3ccccc3s2)n1 (stereo not drawn) | -4.78% | 
53 | COC(=O)c1cc(S(=O)(=O)N2CCN(c3cc(Cl)ccc3C)CC2)c[nH]1 | 7.65% | 
54 | COc1cc(NC(=O)CSc2nc3nc(C)c(Cc4ccc(C)cc4)c(C)n3n2)cc(OC)c1OC | 4.12% | 
55 | CCCCC(C(=O)OCC(=O)c1ccc(OC)cc1)N1C(=O)c2ccccc2C1=O (stereo not drawn) | -3.63% | 
56 | CCCCOc1ccc(CN2C(=O)C(=O)c3cc(Br)cc(C)c32)cc1OC |  | 28.2 µM (active)
57 | Cc1ccc(N2CC(NC(=O)Cc3cccs3)CC2=O)cc1 (stereo not drawn) | -5.96% | 
58 | O=C(Cc1ccc(Br)cc1)N1CCN(c2ccccn2)CC1 | 3.26% | 
59 | Cc1cc(C)c2nc(NC(=O)c3ccc4c(c3)OCO4)sc2c1 | -7.3% | 
60 | CS(=O)(=O)c1ccc2c(c1)SC1=NC(=O)/C(=C/c3ccco3)C(=N)N12 |  | 7.08 µM (active)
61 | O=S(=O)(Nc1ccc2nc(-c3cccc(Cl)c3)oc2c1)c1ccccc1 | 10% | 
62 | Nc1ncc(S(=O)(=O)Nc2ccc(OC(F)(F)F)cc2)cn1 | -1.64% | 
63 | Oc1ccccc1N1CCN(C(=S)NCc2ccccc2)CC1 | -17.4% | 
64 | COc1cccc(NC(=O)c2ccc3c(SCC(=O)O)c4c(nc3c2)CCCC4)c1 | 0.652% | 
65 | C[N+](C)(CCCCCC[N+](C)(C)CCCN1C(=O)c2cccc3cccc(c23)C1=O)CCCN1C(=O)c2cccc3cccc(c23)C1=O | 3.91% | 
66 | Cc1nc(NNC(=O)c2ccccc2)cc(-c2ccccc2)n1 | -2.19% | 
67 | O=C(NC1CC(=O)N(c2ccc(Cl)cc2)C1)C1CCCC1 (stereo not drawn) | -3.22% | 
